MBD2 DNA inh = MBD2-methylated oligo binding inhibition; 370,000 tested, 0.31% active; inhibition, % at 4.4 µM; Q9UBB5; AID 686964; TR-FRET, MBD2 binding to methylated oligonucleotide; in the data active means inhibition above about 13%
Target sequence (Q9UBB5 whole entry, looked up): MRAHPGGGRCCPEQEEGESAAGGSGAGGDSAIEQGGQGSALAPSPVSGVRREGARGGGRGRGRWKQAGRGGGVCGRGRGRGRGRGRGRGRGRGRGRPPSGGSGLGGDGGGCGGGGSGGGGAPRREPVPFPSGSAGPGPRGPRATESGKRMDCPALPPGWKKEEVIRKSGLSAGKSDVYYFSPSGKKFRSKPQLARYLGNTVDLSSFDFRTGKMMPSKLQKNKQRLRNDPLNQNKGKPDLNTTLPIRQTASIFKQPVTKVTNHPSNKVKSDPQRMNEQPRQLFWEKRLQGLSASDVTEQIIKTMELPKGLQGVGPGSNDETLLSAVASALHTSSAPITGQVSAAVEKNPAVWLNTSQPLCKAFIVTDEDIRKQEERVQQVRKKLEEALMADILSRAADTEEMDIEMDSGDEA
UHRF1 MBD2 ctr = human UHRF1 methylated DNA binding inhibitors; Q96T88; UHRF1 binding to methylated oligo, TR-FRET; inhibition, % at 4.4 µM; 370,000 tested, 0.75% active; AID 687016; in the data active means inhibition above about 21%;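 further: UHRF1 SRA domain binding a hemimethylated CpG hairpin DNA probe; 0% = median of test compound wells and 100% = reference inhibitor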
PfG6PD inh = PfG6PD (Plasmodium falciparum) enzyme inhibition | PfGluPho enzyme, NADPH resazurin-diaphorase fluorescence | inhibition, % at 20 µM | 350,000 tested, 0.78% active | AID 504690;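 active means inhibition reaching at least a set limit at 20 µM in the primary screen, cut at about 59% in these data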;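 further: 0% = DMSO wells with substrate and 100% = DMSO wells lacking glucose-6-phosphate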
PfM18AAP inh = blocks P. falciparum M18 aspartyl aminopeptidase | recombinant PfM18AAP, H-Glu-NHMec fluorogenic cleavage | 290,000 tested, 1.2% active | inhibition, % at 7.35 µM | AID 1822;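 active means inhibition above the campaign mean inhibition over all tested compounds plus 3 SD, cut at about 28% in these data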;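 further: 0% = plate median of test compound wells and 100% = 2 mM ZnCl2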
PRMT1 inh = PRMT1 (human) inhibition, primary screen; inhibition, % at 2.79 µM; recombinant PRMT1, activity-based probe fluorescence polarization; 370,000 tested, 1.3% active;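 active means inhibition above about 21% made by adding two undisclosed values, limit read from the data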
Target sequence (Q99873 whole entry, looked up): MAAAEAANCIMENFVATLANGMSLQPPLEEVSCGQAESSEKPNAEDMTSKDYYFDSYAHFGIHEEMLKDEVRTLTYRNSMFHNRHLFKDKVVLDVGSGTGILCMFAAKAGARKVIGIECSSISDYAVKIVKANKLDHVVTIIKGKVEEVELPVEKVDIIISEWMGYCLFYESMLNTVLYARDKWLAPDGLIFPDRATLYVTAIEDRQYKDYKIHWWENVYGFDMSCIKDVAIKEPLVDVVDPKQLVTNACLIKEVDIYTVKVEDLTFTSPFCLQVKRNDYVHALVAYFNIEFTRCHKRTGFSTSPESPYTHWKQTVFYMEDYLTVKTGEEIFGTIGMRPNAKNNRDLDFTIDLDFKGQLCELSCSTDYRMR
PfG6PD confirm = PfG6PD inhibition, single-dose confirmed; 2,400 tested, 34% active; AID 504753; inhibition, % at 20 µM; recombinant PfGluPho, NADPH-diaphorase-resazurin fluorescence; shares compounds with PfG6PD inh;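 active means inhibition of at least 50% at 20 µM in any single replicate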;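 further: 0% = DMSO with substrate and 100% = DMSO lacking glucose-6-phosphate substrate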
Diaph ctr 10uM = diaphorase inhibition or oxidation at 10 uM NADPH; inhibition, % at 20 µM; shares compounds with PfG6PD inh; 820 tested, 39% active; diaphorase-coupled resazurin reduction, fluorescence, NADPH 10 uM;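 active means average inhibition reaching 50% or more with the compound at 20 µM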;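 further: resorufin red fluorescence formed as diaphorase reduces resazurin using NADPH; 0% = DMSO with enzyme and 100% = DMSO without enzyme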
Diaphorase 30uM = counter-screen for P. falciparum G6PD inhibitors: diaphorase inhibitors, oxidizers; shares compounds with PfG6PD inh; Diaphorase/resazurin coupled assay, resorufin fluorescence, 30 uM NADPH; inhibition, % at 20 µM; 820 tested, 29% active; AID 504863;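 active means inhibition averaging 50% or more, tested at 20 µM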;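 further: 0% = DMSO with enzyme and 100% = DMSO wells lacking diaphorase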
PRMT1 confirm = confirmation of human PRMT1 inhibitors. AID 687036. inhibition, % at 2.79 µM. recombinant His-PRMT1, activity-based probe fluorescence polarization. 3,300 tested, 42% active. shares compounds with PRMT1 inh;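 active means mean inhibition across replicates above the hit cutoff derived for the earlier primary screen, cut at about 22% in these data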
* hit, by the source's call; . = not tested or not shown. The list is not random: actives were taken first. Their share in the collection is about 3.3%.

SMILES | MBD2 DNA inh | UHRF1 MBD2 ctr | PfG6PD inh | PfM18AAP inh | PRMT1 inh | PfG6PD confirm | PRMT1 confirm | others
O=C(Nc1cccc(-n2cccn2)c1)C1CCCN(Cc2ccc(C#CCCO)cc2)C1 (stereo not drawn) | 1.4 | 0.1 | 13.9 | 2.9 | -0.9 | . | .
Cc1ccc(N)cc1O | 1.2 | 1.0 | 65.2* | . | 39.1* | 36.8 | -0.3
CC(=O)Nc1ccc2sn(-c3ccccc3)c(=O)c2c1 | -1.2 | 0.1 | 126.2* | . | 76.8* | 105.4* | 89.5* | Diaph ctr 10uM=-12.4;Diaphorase 30uM=11.4
COc1ccccc1NC=C1C(=O)OC(C)(C)OC1=O | 7.2 | 4.9 | -4.4 | -17.2 | 1.5 | . | .
COC(=O)C1=C(C)N(Cc2ccccc2C(F)(F)F)C(=NCc2ccc(OC)cc2)NC1c1cccc(F)c1 (stereo not drawn) | 0.1 | -1.2 | . | . | -0.5 | . | .
O=[N+]([O-])c1ccccc1-c1ccc(/C=N/n2cnnc2)o1 | -7.1 | -1.4 | 9.7 | 26.6 | 0.5 | . | .
O=C1C=CC(=O)N1CCCCCCCCCCN1C(=O)C=CC1=O | 2.7 | 0.2 | 83.6* | . | 81.5* | 54.9* | 97.7* | Diaph ctr 10uM=-19.6;Diaphorase 30uM=-24.6
O=C(CCc1ccc(S(=O)(=O)N2CCOCC2)cc1)N/N=C/c1ccc(O)c(O)c1O | -3.1 | 0.9 | 67.8* | 11.6 | 32.8* | 60.4* | 50.1* | Diaph ctr 10uM=33.2;Diaphorase 30uM=42.6
Cc1ccccc1Cn1cc(CN2[C@H](C)COc3cc(Br)ccc3S2(=O)=O)nn1 | -2.9 | -2.1 | . | . | -3.2 | . | .
O=S(c1ccccc1O)S(=O)c1ccccc1O (stereo not drawn) | -4.1 | 3.0 | 93.7* | . | 88.0* | 74.8* | 95.2* | Diaph ctr 10uM=-15.0;Diaphorase 30uM=-9.3
CCCCC(=O)NNC(=S)NC(=O)c1cccc([N+](=O)[O-])c1 | -1.8 | -1.6 | 33.5 | 26.7 | 20.6 | . | .
O=C(c1cccc(Br)c1)c1nc2ccccc2[nH]c1=O | 4.0 | 4.6 | . | . | 1.6 | . | .
COC(=O)C1CCN(C(=O)C2CC(=O)N(c3ccc(OC)cc3)C2c2ccc(OC)cc2)CC1 (stereo not drawn) | 1.5 | -2.8 | . | . | -2.1 | . | .
Cc1[nH]c(=S)c(C#N)c2c1CCCC2 | -4.7 | -1.9 | 80.6* | 7.1 | 39.8* | 38.4 | 18.7
CC1Sc2ccc(C(=O)NCc3ccccn3)cc2NC1=O (stereo not drawn) | 7.2 | 0.7 | 59.6* | . | 33.7* | 15.0 | 7.7
C/C(=N\Nc1ccc(Cl)c(C(=O)O)c1)c1cccs1 | 2.3 | 17.2 | 7.9 | 9.1 | 16.6 | . | .
CCOc1ccc2[nH]cc(C(=O)N3CCN(C4CCCCC4)CC3)c(=O)c2c1 | -0.9 | 1.9 | 7.6 | 7.0 | -0.3 | . | .
CCOC(=O)Nc1ccc(NCc2ccc(F)cc2)nc1N | 0.3 | 2.6 | 97.8* | . | 63.7* | 79.5* | 13.8 | Diaph ctr 10uM=11.3;Diaphorase 30uM=11.5
O=C(O)c1cccc(N2C(=O)C=CC2=O)c1 | 0.9 | 3.4 | 75.6* | . | 59.2* | 76.2* | 84.3* | Diaph ctr 10uM=14.2;Diaphorase 30uM=13.0
C=CCN1C=C2C(=O)C(C)(OC(=O)c3cccs3)C(=O)C=C2C=C1CCCC(=O)OC (stereo not drawn) | -8.7 | -1.8 | 36.5 | . | 6.4 | . | .
O=C(CSCc1ccc(Cl)cc1)N/N=C/c1ccc(Cl)cc1Cl | -1.5 | 0.8 | 43.9 | 0.3 | -3.0 | . | .
O=C(O)c1cc(-c2ccc(-c3ccc(F)cc3)o2)nc2ccccc12 | 0.7 | -1.0 | 93.3* | -81.0 | 85.7* | 35.0 | 27.4*
COc1ccccc1N(C(C)=O)C1=C(Cl)C(=O)c2ccccc2C1=O | -5.1 | 6.7 | 123.3* | . | 94.5* | 115.4* | 88.6* | Diaph ctr 10uM=92.0*;Diaphorase 30uM=92.4*
O=c1c2cc([N+](=O)[O-])ccc2sn1-c1ccccc1 | -0.1 | -0.8 | 121.2* | . | 63.9* | 105.3* | 80.6* | Diaph ctr 10uM=12.0;Diaphorase 30uM=17.2
COC(=O)C1=C(C)N(Cc2ccccc2C(F)(F)F)C(=NCc2ccc3c(c2)OCO3)NC1c1cccc(Cl)c1 (stereo not drawn) | 4.9 | 2.7 | . | . | 4.1 | . | .
SMILES | MBD2 DNA inh | UHRF1 MBD2 ctr | PfG6PD inh | PfM18AAP inh | PRMT1 inh | PfG6PD confirm | PRMT1 confirm | others
C[C@H]1CNC(=O)c2c(C(=O)N3CCN(c4ccccc4)CC3)ncn21 | -1.2 | 0.5 | . | . | 0.1 | . | .
O=C1CCCC(=O)N1c1ccc(F)cc1 | -1.3 | -0.8 | -2.1 | -8.5 | -9.8 | . | .
CC1(C)Cc2ccccc2C(Nn2cnnc2)=N1 | 0.1 | -1.3 | 8.3 | 6.1 | -1.3 | . | .
Cc1ccc(N=c2ssnc2Cl)cc1 | 1.6 | -9.4 | 90.7* | 8.9 | 69.6* | 43.5 | 88.9*
COc1ccc(Cl)cc1C(=O)NC1CC(C)(C)NC(C)(C)C1 | 0.0 | -1.1 | 8.4 | . | -4.0 | . | .
O=C(c1ccco1)N1CCN(C(=O)c2ccc(-c3ccc([N+](=O)[O-])cc3)o2)CC1 | 6.2 | 1.6 | 64.3* | . | 30.2* | -5.9 | 27.1*
Cc1ccc(NC(=O)c2cc(N3C(=O)C=CC3=O)ccc2N2CCOCC2)cc1 | -5.4 | -3.2 | 80.0* | 1.0 | 90.7* | 96.2* | 89.0* | Diaph ctr 10uM=5.0;Diaphorase 30uM=-16.4
Cc1cc(Cl)ccc1N=c1ssnc1Cl | 5.5 | 6.0 | 78.9* | 6.7 | 43.9* | 28.7 | 94.0*
O=C(COCc1ccccc1)NC1CCCCN(Cc2cccc(Cl)c2)C1=O (stereo not drawn) | -1.3 | -0.7 | . | . | 0.7 | . | .
Cc1ccc2nc(N(CCCN(C)C)C(=O)c3ccc4ncsc4c3)sc2c1 | 2.8 | 2.2 | 59.7* | 5.1 | 28.2* | -7.5 | 10.0
N#Cc1ccc2sn(-c3ccccc3)c(=O)c2c1 | -2.4 | 2.8 | 126.3* | . | 87.5* | 107.2* | 98.4* | Diaph ctr 10uM=-10.9;Diaphorase 30uM=7.8
Nc1n[nH]c(=S)n1/N=C1/C(=O)Nc2ccccc21 | -5.4 | 3.5 | 73.2* | 31.7* | 42.8* | 47.4 | 39.7*
CN1CCN(C(=S)c2ccc([N+](=O)[O-])cc2)CC1 | -5.4 | 0.8 | 61.4* | 13.5 | 36.0* | 54.7* | 44.6* | Diaph ctr 10uM=-17.7;Diaphorase 30uM=-25.3
O=C(O)CSCC(=O)N1CCN(S(=O)(=O)c2cc(Cl)cc(Cl)c2)CC1 | 4.6 | 1.1 | -6.6 | 5.5 | 1.3 | . | .
O=C(/C=C1\C(=O)Nc2ccccc21)/C=C1\C(=O)Nc2ccccc21 | -17.0 | -9.3 | 80.6* | 13.8 | 52.6* | 41.2 | 74.4*
COc1cc(NC(=S)N2CCN(CCO)CC2)c(OC)cc1Cl | 6.3 | -2.9 | 24.2 | 4.1 | -2.2 | . | .
COc1ccccc1NS(=O)(=O)c1cc(NC(=O)C2CCC2)ccc1N1CCCCC1 | 1.9 | 3.2 | 60.0* | 15.7 | 36.1* | 26.9 | 4.2
O=C(CSC(=O)c1ccccc1)Nc1ccccc1F | 3.1 | 15.6 | 62.7* | . | 29.4* | 13.4 | 25.9*
CCOC(=O)c1oc2cc(O)ccc2c(=O)c1-c1ccccc1OC | 1.6 | -0.3 | 0.6 | 3.7 | 2.4 | . | .
COC(=O)Sc1nc(N2CCOCC2)c2c(c1C#N)CC(C)(C)OC2 | 3.9 | 0.0 | 49.6 | -18.9 | 5.2 | 21.1 | .
CCCCCCCCN1C(=O)[C@@H](CC(=O)NCCc2ccccc2OC)C[C@@]2(C(=O)OC)C1=C[C@H](C1CCCC1)O[C@@H]2C | 3.1 | 0.1 | . | . | 6.4 | . | .
Cc1cc(-c2csc(N)n2)c(C)n1C | 11.3 | 5.6 | 64.1* | 14.3 | 26.6* | -6.7 | 9.6

Source: PubChem BioAssay
